The source made the active and inactive calls. The calls were made as follows: active = hit-call score of the fitted dose curve at least 0.9, where 1 is the maximum; inactive = score below 0.9.
test: CCTE_Shafer_MEA_acute_per_network_burst_spike_number_mean: CCTE's Neural Acute Assay for Average Number of Spikes in a Network Burst, Shafer Lab (AID 2284019)
Experimental: CCTE_Shafer_MEA_acute assay is conducted using Axion Biosystems 48 well microelectrode array (MEA) plates and Maestro recording system. Each well of the MEA plate contains a grid of 16 microelectrodes embedded in the culture surface. Electrically active cells, such as neurons, can be cultured over the electrodes, and electrical activity in these cells can be recorded extracellularly. The spontaneous firing of neurons is captured from each electrode on a microsecond timescale providing both temporally and spatially precise data. […] The CCTE_Shafer_MEA_acute assay uses primary cultures of rat cortical neurons. As these cultures mature over time, neural networks develop functional activity and form cohesive networks in which electrical activity can be highly coordinated. Baseline 40-minute recordings are made on days post-plating 13 or 15, followed by a secondary 40-minute recording after chemical exposure.CCTE_Shafer_MEA_acute_per_network_burst_spike_number_mean is a component of the CCTE_Shafer_MEA_acute assay. It measures the average number of spikes (action potential firings) in a network burst (temporally-clustered group of spikes across multiple electrodes) as the total number of spikes in a network burst divided by the number of network bursts during a recording in a microelectrode array (MEA) using Axion Biosystems Maestro 768 channel amplifier with the AxIS adaptive spike detector. The recordings before and after chemical treatment are used to calculate a percent change in the mean number of spikes in a network burst in each well.Data from the assay component CCTE_Shafer_MEA_acute_per_network_burst_spike_number_mean was analyzed into 1 assay endpoint. This assay endpoint, CCTE_Shafer_MEA_acute_per_network_burst_spike_number_mean, was analyzed in the negative analysis fitting direction relative to DMSO as the negative control and baseline of activity. Using a type of functional reporter, gain or loss-of-signal activity can be used to understand electrical activity.
Spontaneous activity in the cortical cultures was recorded using an Axion Biosystems Maestro 768 channel amplifier and Axion Integrated Studios (AxIS) v1.8 (or later) software. The amplifier recorded from all channels simultaneously (gain = 1200 x; sampling rate = 12.5 kHz/channel): raw signals were filtered with a Butterworth band-pass filter (300-5000 Hz), which filters out slower local field potentials leaving only fast potentials, i.e., "spikes", arising from extracellular currents associated with action potentials (Pine 2006; Wheeler and Nam 2011). On-line spike detection of filtered signals was conducted with the AxIS adaptive spike detector, using a threshold of 8x the root mean squared (rms) noise on each channel. Any electrodes with rms noise levels greater than 5 uV were grounded (e.g., no data were recorded). Once grounded, an electrode was grounded for the duration of the experiment. All recordings were conducted at 37 C. Wells were deemed usable if on the day of the exposure >/= 10 electrodes were active (defined as >/= 5 spikes/min). On DIV 13 or 15, a minimum of three wells from one cortical culture preparation were treated with each compound (0.03-40 uM). Prior to recording baseline activity, each mwMEA plate was placed in the Maestro at 37 C and allowed to sit for 20 min while firing rates stabilized. Baseline activity (40 min) was recorded before the addition of each compound. An additional 40 min of spontaneous activity was recorded in the presence of each compound. Changes in network parameters relative to baseline were assessed following compound treatment.

Row | Structure (SMILES) | outcome | AC50
1 | CCOC(=O)c1ccc(C2CCC(NC[C@H](O)COc3ccc(O)c(NS(C)(=O)=O)c3)CC2)cc1 (stereo partly drawn) | inactive | 
2 | CC[C@H]1OC(=O)[C@H](C)[C@@H](O[C@H]2C[C@@](C)(OC)[C@@H](O)[C@H](C)O2)[C@H](C)[C@@H](O[C@@H]2O[C@H](C)C[C@H](N(C)C)[C@H]2O)[C@](C)(O)C[C@@H](C)C(=O)[C@H](C)[C@@H](O)[C@]1(C)O | inactive | 
3 | On1ccccc1=S | inactive | 
4 | CCCCCCCCCCCCc1ccccc1 | inactive | 
5 | CCCN(C1CCN(C(=O)C2CCNCC2)CC1)[C@@H]1CCc2ccc(OC)cc2C1 | inactive | 
6 | CCCCCCc1ccc(O)cc1O |  | 6.93 µM (active)
7 | COc1ccc2sc(C(=O)Nc3nnn[nH]3)c(OC(C)C)c2c1 | inactive | 
8 | CCCCC(CC)COC(=O)CCCCCCCCC(=O)OCC(CC)CCCC (stereo not drawn) | inactive | 
9 | CC[C@H]1CC[C@H](NCc2cc3c(cc2OC)[C@H]2C[C@H]2C(=O)N3C)[C@H](c2ccccc2)N1 | inactive | 
10 | Cc1[nH]cnc1C[C@H]1CCc2c(C)c3ccccc3n2C1=O | inactive | 
11 | O=P(OC(CCl)CCl)(OC(CCl)CCl)OC(CCl)CCl | inactive | 
12 | COc1cccc(-c2ccc(/C=C\CN3CCCCCC3)cc2Cl)c1 |  | 3.94 µM (active)
13 | CC(C)=CCCC(C)=CC=O | inactive | 
14 | O=C(O)CCN(C1(C(=O)NO)CCCC1)S(=O)(=O)c1ccc(Oc2ccc(F)cc2)cc1 | inactive | 
15 | O=C(O)c1cc(N=Nc2ccc(S(=O)(=O)Nc3ccccn3)cc2)ccc1O | inactive | 
16 | CCC(C)(C)C(=O)O[C@H]1C[C@@H](C)C=C2C=C[C@H](C)[C@H](CC[C@@H]3C[C@@H](O)CC(=O)O3)[C@H]21 | inactive | 
17 | Cn1cnc([N+](=O)[O-])c1Sc1ncnc2nc[nH]c12 | inactive | 
18 | Cn1c(=O)c2c(ncn2C)n(C)c1=O | inactive | 
